# According to the supplement of paper PMC6992640:
# ± gives the standard deviation of the averaged measurements.
# Tests used:
# Assay in all cases: cell viability (% of vehicle); higher = less cytotoxic
# Settings in all cases: 10 µM; 72 h
# [1] = test system: HCI01 (cells of a triple-negative basal-like breast cancer xenograft)
# [2] = test system: HCI03 (cells of an ER-positive luminal breast cancer xenograft)
# [3] = test system: HCI09 (cells of a triple-negative luminal androgen receptor type breast cancer xenograft)
# [4] = test system: HCI11 (cells of an ER-positive luminal breast cancer xenograft)
# [5] = test system: HCI13 (cells of an ER-positive luminal breast cancer xenograft)
# [6] = test system: HCI16 (cells of a triple-negative basal-like breast cancer xenograft)
# [7] = test system: UCD52 (cells of a triple-negative basal-like breast cancer xenograft)
# [8] = test system: WHIM2 (cells of a triple-negative basal-like breast cancer xenograft)
# [9] = test system: WHIM30 (cells of a triple-negative basal-like breast cancer xenograft)
# 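Note: PDX cells carrying CMV promoter-driven luciferase, viability read as total photon flux per second by IVIS imaging following D-luciferin, vehicle control 0.1% DMSO.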
Structure (SMILES),cell viability [1],cell viability [2],cell viability [3],cell viability [4],cell viability [5],cell viability [6],cell viability [7],cell viability [8],cell viability [9]
CC(C)(C)NCC(O)COc1cccc2c1CCC(O)=N2.Cl (centres undefined) [Carteolol HCl],96.4 ± 13,144,97.3 ± 14,110,123 ± 1.9,115,114 ± 3.5,87.3 ± 17,116.5 ± 0.86
CCN1CCN(C(=O)NC(C(=O)NC2C(=O)N3C2SC(C)(C)C3C(=O)[O-])c2ccccc2)C(=O)C1=O.[Na+] (centres undefined) [Piperacillin Sodium],109 ± 7.5,91.8,76.1 ± 26,92.6,88.4 ± 1.3,111,108 ± 17,105 ± 18,152 ± 15
CC(C)NCC(O)COc1ccc(CCOCC2CC2)cc1.Cl (centres undefined) [Betaxolol HCl],132 ± 2.2,134,107 ± 34,107,87 ± 6.8,149,74.2 ± 1.6,101 ± 15,117 ± 1.3
COC(=O)Nc1nc2cc(C(=O)c3ccccc3)ccc2[nH]1 [Mebendazole],134 ± 45,110,119 ± 45,68.6,88.9 ± 15,177,103.3 ± 0.22,92.6 ± 18,110.3 ± 0.28
CNC(=O)C(NC(=O)C(CC(C)C)C(O)C(=O)NO)C(C)(C)C (centres undefined) [Marimastat],138 ± 9.7,111,78.3 ± 3,118,72.6 ± 8.9,127,101 ± 16,105 ± 10,117 ± 13
O=C(O)C=CC(=O)O.OCCOCCN1CCN(C2=Nc3ccccc3Sc3ccccc32)CC1.OCCOCCN1CCN(C2=Nc3ccccc3Sc3ccccc32)CC1 [Quetiapine Fumarate],186 ± 14,91.6,81.6 ± 5.6,123,83 ± 0.84,163,78.8 ± 2,128 ± 7,154 ± 6.5
CCCCCCCCCC(=O)NC(Cc1c[nH]c2ccccc12)C(=O)NC(CC(N)=O)C(=O)NC(CC(=O)O)C(=O)NC1C(=O)NCC(=O)NC(CCCN)C(=O)NC(CC(=O)O)C(=O)NC(C)C(=O)NC(CC(=O)O)C(=O)NCC(=O)NC(CO)C(=O)NC(C(C)CC(=O)O)C(=O)NC(CC(=O)c2ccccc2N)C(=O)OC1C (centres undefined) [Daptomycin],142 ± 4.9,141,128 ± 9.9,113,163 ± 89,111,118 ± 18,103 ± 28,162 ± 40
CC1OC(OC2C(CO)OC(OC3C(CO)OC(O)C(O)C3O)C(O)C2O)C(O)C(O)C1NC1C=C(CO)C(O)C(O)C1O (centres undefined) [Acarbose],112 ± 9.7,109,99 ± 8.6,88.2,117 ± 12,78.5,93.3 ± 9.7,86 ± 17,104 ± 29
CN1CCN(c2c(F)cc3c(=O)c(C(=O)O)cn4c3c2OCN4C)CC1 [Marbofloxacin],99.12 ± 0.67,99.3,69.9 ± 9,138,129 ± 17,114,136 ± 18,75.5 ± 2.6,148 ± 30
CC(C[N+](C)(C)C)OC(N)=O.[Cl-] (centres undefined) [Bethanechol chloride],86.3 ± 5.2,88,90.8 ± 12,82.5,104 ± 14,101,100 ± 5.9,105 ± 6.2,79.4 ± 1.9
Cc1ccc(S(=O)(=O)NC(=O)NN2CC3CCCC3C2)cc1 (centres undefined) [Gliclazide],93.2 ± 72,143,90.8 ± 21,90.2,105 ± 4.1,122,95.6 ± 12,125 ± 8.1,125 ± 9.6
CC(C)NCC(O)c1ccc(O)c(O)c1.Cl (centres undefined) [Isoprenaline HCl],95.7 ± 15,108,87.2 ± 13,90.3,76.2 ± 2,122,91.9 ± 9.1,77.2 ± 5.8,113 ± 7.1
CC(C)CN(CC(O)C(Cc1ccccc1)NC(=O)OC1CCOC1)S(=O)(=O)c1ccc(N)cc1 (centres undefined) [Amprenavir (agenerase)],96.3 ± 11,99.1,85.6 ± 4.6,104,103 ± 7.5,115,56.8 ± 3.1,78.8 ± 8.7,112 ± 25
CC(=O)c1c(C)c2cnc(Nc3ccc(N4CCNCC4)cn3)nc2n(C2CCCC2)c1=O.Cl,134 ± 73,141,86.1 ± 9.9,152,110 ± 31,114,82.86 ± 0.55,88.8 ± 7.7,132 ± 6.1
CCNC1CN(CCCOC)S(=O)(=O)c2sc(S(N)(=O)=O)cc21 (centres undefined) [Brinzolamide],108 ± 12,142,97.6 ± 15,139,132 ± 16,100,88.17 ± 0.49,104 ± 12,96.6 ± 7.1
CNCC(O)C(O)C(O)C(O)CO.Cc1c(Nc2ncccc2C(=O)O)cccc1C(F)(F)F [Flunixin Meglumin],135 ± 49,120,141 ± 44,103,133 ± 14,105,77.6 ± 16,130 ± 17,107 ± 2.9
Nc1ccn(C2OC(CO)C(O)C2(F)F)c(=O)n1 (centres undefined) [Gemcitabine],70.3 ± 11,95.9,75.1 ± 9.5,112,118 ± 5.3,64.7,100.6 ± 0.62,78.9 ± 22,119 ± 12
CC(Cn1cnc2c(N)ncnc21)OCP(=O)(O)O (centres undefined) [Tenofovir],89.1 ± 9.4,123,103 ± 15,106,112 ± 11,116,90.6 ± 6.9,99.3 ± 14,121.3 ± 1.2
COC(=O)C(Cc1ccccc1)NC(=O)C(N)CC(=O)O (centres undefined) [Aspartame],120 ± 6.8,152,104 ± 3.9,119,161 ± 4.4,117,100 ± 21,131 ± 23,128 ± 6.7
CC(C)C1CCC(C(=O)NC(Cc2ccccc2)C(=O)O)CC1 (centres undefined) [Nateglinide],84.1 ± 62,131,76.3 ± 6.6,87.4,112 ± 18,110,94 ± 4.4,117 ± 19,122 ± 17
CCC(C)C(=O)OC1CC(O)C=C2C=CC(C)C(CCC(O)CC(O)CC(=O)[O-])C21.[Na+] (centres undefined) [Pravastatin sodium],142 ± 13,184,126 ± 28,113,142.3 ± 0.11,152,100 ± 3.8,105 ± 20,156 ± 1.8
CC(C(=O)O)c1cccc(Oc2ccccc2)c1 (centres undefined) [Fenoprofen calcium hydrate],98.6 ± 19,104,94.2 ± 14,89,101 ± 6.6,120,85 ± 3.6,105 ± 1.2,139 ± 25
CO[C@H]1/C=C/O[C@@]2(C)Oc3c(C)c(O)c4c(c3C2=O)C(=O)/C(=C/NN2CCN(C)CC2)C(=C4O)NC(=O)/C(C)=C/C=C/[C@H](C)[C@H](O)[C@@H](C)[C@@H](O)[C@@H](C)[C@H](OC(C)=O)[C@@H]1C [Rifampin],86.5 ± 29,133,85.8 ± 2.5,94.5,108 ± 16,145,82.91 ± 0.51,64 ± 0.77,94.88 ± 0.76

Structure (SMILES),cell viability [1],cell viability [2],cell viability [3],cell viability [4],cell viability [5],cell viability [6],cell viability [7],cell viability [8],cell viability [9]
CCN(CC)CCOCCOC(=O)C(CC)(CC)c1ccccc1.O=C(O)CC(O)(CC(=O)O)C(=O)O [Oxeladin Citrate],111.1 ± 1.1,92.7,143 ± 73,99.4,98.7 ± 22,122,84.9 ± 4.5,82.4 ± 24,119 ± 21
CC(=O)Nc1ccc(O)cc1 [Acetaminophen],93.9 ± 24,101,98.4 ± 7.2,80.4,116 ± 14,126,102 ± 6.9,92.71 ± 0.48,97.4 ± 3.5
NS(=O)(=O)NCC/N=C1\NON\C1=C(\N=O)Nc1ccc(F)c(Br)c1,105 ± 6.8,99,35 ± 8.5,96.4,66.5 ± 1.4,112,57.5 ± 3.6,88.9 ± 9.7,96.2 ± 6
COCC1=C(C(=O)OC(C)OC(=O)OC(C)C)N2C(=O)[C@@H](NC(=O)/C(=N\OC)c3csc(N)n3)[C@H]2SC1 (some centres undefined) [Cefpodoxime Proxetil],106 ± 3.7,176,102 ± 11,103,109 ± 18,133,99.2 ± 12,106 ± 3.2,105 ± 12
CCOC(=O)C1=C(C)NC(C)=C(C(=O)OC)C1c1cccc([N+](=O)[O-])c1 (centres undefined) [Nitrendipine],111 ± 10,123,93.6 ± 17,112,104 ± 0.32,90.2,80.15 ± 0.7,95.6 ± 22,97.2 ± 5.3
COc1ccc2cc([C@H](C)C(=O)[O-])ccc2c1.[Na+] [Naproxen Sodium],83.6 ± 6.4,111,85.8 ± 14,106,124 ± 29,100,99.9 ± 3.1,102 ± 12,121 ± 22
OC[C@@H](O)[C@@H](O)[C@H](O)[C@@H](O)CO [D-Sorbitol],96 ± 11,118,107 ± 21,91.5,109 ± 4.5,120,96.3 ± 8,103 ± 2.6,120 ± 21
CC(C)(C)c1cc(NC(=O)Nc2ccc(-c3cn4c(n3)sc3cc(OCCN5CCOCC5)ccc34)cc2)no1 [Quizartinib (AC220)],168 ± 27,112,81.5 ± 1.3,111,94 ± 17,127,146 ± 29,74.2 ± 3.8,193 ± 34
CC(C)NCC(O)c1ccc(NS(C)(=O)=O)cc1.Cl (centres undefined) [Sotalol],120 ± 11,116,105 ± 37,103,103 ± 5.8,105,85.2 ± 2.1,101 ± 13,118 ± 17
CC(O)C1C(=O)N2C(C(=O)O)=C(SC3CNC(CNS(N)(=O)=O)C3)C(C)C12.O (centres undefined) [Doripenem Hydrate],103 ± 1.4,91.1,95.9 ± 7,84.3,84.8 ± 5.9,95.3,89.1 ± 5.5,93.6 ± 7.5,109 ± 5.1
Cc1cc(=O)n(-c2ccccc2)n1C [Antipyrine],110 ± 15,131,101 ± 10,103,88.6 ± 1.1,95.9,98.2 ± 7.5,106 ± 30,125 ± 11
Cl.c1ccc(CN(CC2=NCCN2)c2ccccc2)cc1 [Antazoline HCl],133.9 ± 0.91,123,103 ± 1.1,119,109 ± 9.2,144,66.7 ± 18,92.52 ± 0.86,102 ± 8.3
CCCC(NC(C)C(=O)N1C(C(=O)O)CC2CCCCC21)C(=O)OCC (centres undefined) [Perindopril],110.1 ± 0.73,111,131 ± 35,111,134 ± 4.2,94.2,103 ± 2.7,102 ± 5.3,101 ± 2.5
COC(=O)C1C2CC3c4[nH]c5cc(OC)ccc5c4CCN3CC2CC(OC(=O)c2cc(OC)c(OC)c(OC)c2)C1OC.Cl (centres undefined) [Reserpine hydrochloride],109 ± 8.9,114,66.7 ± 3.4,97.6,124 ± 17,87.9,79.9 ± 1.5,92.6 ± 19,78.4 ± 6.3
CC12C=CC(=O)C=C1CCC1C2C(=O)CC2(C)C1CCC2(O)C(=O)CO (centres undefined) [Prednisone],71.1 ± 46,93.9,118 ± 37,98.9,165 ± 8.5,138,103 ± 3.1,92.6 ± 38,130 ± 13
CCN(CCO)CCCOc1ccc2c(Nc3cc(CC(=O)Nc4cccc(F)c4)[nH]n3)ncnc2c1 [Barasertib (AZD1152-HQPA)],136 ± 22,118,79.2 ± 6.8,91.5,97.3 ± 5.7,143,107 ± 20,89.4 ± 4,131 ± 0.53
Cn1c(=O)c2[nH]cnc2n(C)c1=O.Cn1c(=O)c2[nH]cnc2n(C)c1=O.NCCN [Aminophylline],98 ± 18,95.2,93.6 ± 9.1,99.4,101 ± 5.1,75.8,72 ± 16,97.4 ± 7.5,92.5 ± 24
"Cc1[nH]c(C=C2C(=O)Nc3ccccc32)c(C)c1CCC(=O)O [TSU-68 (SU6668,Orantinib)]",79.2 ± 19,116,90.8 ± 25,106,60.8 ± 6.6,111,123 ± 18,60.9 ± 4.7,112 ± 13
O=C([O-])c1cc(=O)c2c(OCC(O)COc3cccc4oc(C(=O)[O-])cc(=O)c34)cccc2o1.[Na+].[Na+] [Cromolyn sodium],136 ± 48,135,97.1 ± 3.8,71.8,102 ± 13,116,113 ± 5,134 ± 15,121 ± 4.5
CC1(O)CC(c2nc(-c3ccc4ccc(-c5ccccc5)nc4c3)c3c(N)nccn23)C1 (centres undefined) [Linsitinib],112 ± 1.2,109,73.3 ± 39,76.3,38.6 ± 4,127,71.6 ± 2.8,102 ± 11,126 ± 12
CNCC(O)c1ccc(O)c(O)c1.O=C(O)C(O)C(O)C(=O)O (centres undefined) [Epinephrine Bitartrate],90.1 ± 26,96.3,89 ± 23,90.8,71.7 ± 3.3,96.7,100 ± 8.4,67.4 ± 26,110.2 ± 1.1
COc1ccccc1OCC(O)CN1CCN(CC(=O)Nc2c(C)cccc2C)CC1 (centres undefined) [Ranolazine],136 ± 2.8,96.3,134 ± 75,103,120 ± 35,120,89.4 ± 19,109 ± 19,130 ± 17
Cl.c1ccc2c(CC3=NCCN3)cccc2c1 [Naphazoline HCl],121 ± 18,105,104 ± 20,101,88.7 ± 14,93.3,81.6 ± 9.3,92.3 ± 26,122 ± 21
